The values below come from PubChem BioAssay AID2279 (Southern Research Specialized Biocontainment Screening …, 2010).

Entries with a potency or affinity are not part of this list. A number with no mark means an inactive call. No rule for the calls is given here.

A short description of the assay: HIV-1 Env-mediated cell fusion inhibitors, dose response, CCR5-tropic Env (AID 2279). Conditions: CCR5-tropic HIV-1 Env, reporter read-out; series mostly up to 50 µM; inhibition: at the top concentration.
Take `Cc1cc(C)cc(-n2cccc2/C=C2/C(=N)N3C(=NC2=O)SN=C3S(C)(=O)=O)c1`: the “inhibition” value was 4.76%.

As for `Cc1ccccc1C(=O)Nc1cccc(C(=O)N/N=C/c2cc(Cl)cc([N+](=O)[O-])c2O)c1`, the “inhibition” value was 39.4%.

With `CCCCCNC(=O)c1ccc2c(=O)[nH]c3c(C(=O)NCC4CCCO4)sc(=S)n3c2c1` (stereo not given), the “inhibition” value was 28.3%. As for `CCc1nnc(NS(=O)(=O)c2ccc(NC(=S)NC(=O)/C=C/c3ccc(F)cc3)cc2)s1`, the “inhibition” value was -5%. `O=C(N/N=C/c1cc(Cl)cc([N+](=O)[O-])c1O)c1ccccc1NS(=O)(=O)c1cccs1`: the “inhibition” value is -28%. To `Cc1cc(/C=C2\C(=N)N3N=C(S(C)(=O)=O)SC3=NC2=O)c(C)n1Cc1ccccc1` belongs 14%. Under `CC1=NN(c2ccc(C(=O)O)cc2)C(=O)/C1=C\c1ccc(OC(=O)c2cccs2)cc1` stands 9.07%; under `O=C(O)c1cccc(-n2cccc2/C=C2/NC(=O)N(c3ccc(Cl)cc3)C2=O)c1`, 18.4%; under `O=C(O)c1ccccc1NS(=O)(=O)c1ccc(NNC(=S)Nc2ccc(OC(F)F)cc2)c([N+](=O)[O-])c1`, -5.05%. To `O=C(O)C1Nc2c(cccc2C(F)(F)F)C2C=CCC12` (stereo not given) belongs 9.45%; to `COc1cccc(NS(=O)(=O)c2ccc3c(c2)C2C=CCC2C(c2ccc(C(=O)O)cc2)N3)c1` (stereo not given), 11.7%. On to `O=C(O)c1[nH]c2ccccc2c1C(c1cccc(O)c1)c1c(C(=O)O)[nH]c2ccccc12`, for which the “inhibition” value was -15.4%. To `Nc1c(S(=O)(=O)O)cc(NC(=O)c2ccccc2)c2c1C(=O)c1ccccc1C2=O` belongs -0.14%.

In the case of `CCN1C(=O)/C(=C\c2ccc(-c3ccc([N+](=O)[O-])cc3OC)o2)SC1=Nc1cccc(C(=O)O)c1`, the “inhibition” value is 11.7%. As for `O=C(O)c1[nH]c2ccccc2c1C(c1cc(Cl)cc([N+](=O)[O-])c1O)c1c(C(=O)O)[nH]c2ccccc12`, the “inhibition” value was -29.6%. Regarding `COc1cc(/C=C2\C(=N)N3N=C(S(C)(=O)=O)SC3=NC2=O)ccc1OC(=O)c1ccco1`, the “inhibition” value is -2.37%. To `O=C(CSc1nc2ccccc2c(=O)n1Cc1ccccc1)Nc1ccc(Br)cc1C(=O)O` belongs 7.04%; to `CCOC(=O)c1sc(N2C(=O)C(O)=C(C(=O)c3ccco3)C2c2cccc([N+](=O)[O-])c2)nc1C` (stereo not given), 17.9%; to `O=C(O)c1cc(-c2ccc(/C=N/Nc3ccc(Cl)cc3)o2)ccc1Cl`, 7.74%.

Consider `O=C(O)CN1C(=O)/C(=C\c2cc(Br)ccc2OCc2ccccc2Cl)SC1=S`, for which the “inhibition” value was 7.33%. Under `Cc1cc(N2C(=O)C(O)=C(C(=O)c3cc4ccccc4o3)C2c2ccc(Cl)cc2)no1` (stereo not given) stands 32.2%; under `CCCCCCc1c(C)c2ccc(OCC(=O)N[C@@H](Cc3ccccc3)C(=O)O)cc2oc1=O`, -3.71%. Under `CCOc1cc(/C=N/N=C2/NC(=O)C(CC(=O)O)S2)ccc1OCc1ccc(Cl)cc1Cl` (stereo not given) stands 21.9%; under `COc1cc(/C=C2\SC(=Nc3ccccc3)N(CCc3c[nH]c4ccccc34)C2=O)ccc1OC(C)C(=O)O` (stereo not given), 36.7%; under `O=C(O)c1[nH]c2ccccc2c1C(c1ccccc1)c1c(C(=O)O)[nH]c2ccccc12`, -7.23%.

Take `CC(Oc1ccc(Cl)cc1Cl)C(=O)Nc1ccc(S(=O)(=O)Nc2cnc3ccccc3n2)cc1` (stereo not given): the “inhibition” value was 20.3%. `Cc1cccc(OCC(=O)Nc2ccc(C(=O)Nc3ccccc3C(=O)O)cc2)c1C`: the “inhibition” value was 8.51%.

For the compound `CCOc1cc(/C=C2/C(=N)N3C(=NC2=O)SN=C3S(=O)(=O)CC)ccc1OC(=O)c1ccco1`, the “inhibition” value is -0.67%.

Consider `CC(C)S(=O)(=O)C1=NSC2=NC(=O)/C(=C\c3ccc(OC(=O)c4ccco4)cc3)C(=N)N21`, for which the “inhibition” value is 8.59%. Under `Cc1cc(/C=C2/C(=N)N3C(=NC2=O)SN=C3S(C)(=O)=O)c(C)n1-c1ccccc1` stands 5.12%. Under `O=C(CCN1C(=O)/C(=C/c2cccs2)SC1=S)Nc1ccc(C(=O)O)c(O)c1` stands 5.85%.

Take `O=C(O)CN1C(=O)/C(=C\c2cc(Br)ccc2OCc2ccccc2F)SC1=S`: the “inhibition” value was -3.94%.

For `CCc1oc2ccccc2c1C(=O)c1cc(Br)c(O)c(Br)c1`, the “inhibition” value is 31%.

In the case of `CC(C)CS(=O)(=O)C1=NSC2=NC(=O)/C(=C\c3ccc(OC(=O)c4ccco4)cc3)C(=N)N21`, the “inhibition” value was -4.18%. Under `O=C(O)/C(CC(=O)c1ccc(Cl)cc1)=N/Nc1ccc([N+](=O)[O-])cc1[N+](=O)[O-]` stands -3.03%.

The inhibition is the drop in the measured response relative to a control, in per cent.
